Results: PubChem BioAssay (NCI)
The panel holds about 79,000 compounds, 15% with a hit somewhere; the sample as a whole holds those more often. Calls of active or inactive are those of the source. No stated cut-off is given here; in the data, active means growth inhibition above about 70%; inactive means the rest.

Assays:
[1] = NCI Yeast Anticancer Drug Screen. Data for the rad52 strain (AID 147);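 further: 0% = growth of vehicle-treated control cultures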; details: S. cerevisiae rad52 mutant growth inhibition, hits give high values
Outline: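 Read-out: growth inhibition versus vehicle-treated controls. Cells were a DNA repair-deficient yeast strain treated with compounds.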

[2] = NCI Yeast Anticancer Drug Screen. Data for the wt1 strain (AID 149);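 further: 0% = growth of vehicle-treated wt1 cultures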; details: S. cerevisiae wt1 strain (SPY 50644) growth inhibition, hits give high values
Outline: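 Using yeast strain wt1, compound-induced growth inhibition was determined against vehicle-treated cultures.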

[3] = NCI Yeast Anticancer Drug Screen. Data for the rad50EPP+ strain (AID 151);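 further: 0% = growth of vehicle-treated control cultures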; details: S. cerevisiae rad50 mutant strain, hits give high values
Outline: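 Growth inhibition read against vehicle controls in rad50EPP+ yeast, a strain altered in DNA damage repair, after compound exposure.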

[4] = NCI Yeast Anticancer Drug Screen. Data for the mgt1 strain (AID 153); details: S. cerevisiae mgt1 mutant growth inhibition, hits give high values
Outline: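 mgt1 yeast grown with test compound; read-out is growth inhibition versus vehicle-treated cultures.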

[5] = NCI Yeast Anticancer Drug Screen. Data for the rad50 strain (AID 155);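 further: 0% = growth of vehicle-only cultures of the same strain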; details: S. cerevisiae rad50 strain growth inhibition, hits give high values
Outline: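 Relative growth inhibition (compound vs vehicle) was measured in yeast with a defined repair-gene alteration.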

[6] = NCI Yeast Anticancer Drug Screen. Data for the mec2-1 strain (AID 157); details: S. cerevisiae mec2-1 strain, hits give high values
Outline: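 Yeast mec2-1 mutant treated with compound. Readout: growth inhibition vs vehicle controls.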

[7] = NCI Yeast Anticancer Drug Screen. Data for the rad14 strain (AID 159);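 further: 0% = growth of vehicle-treated control cultures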; details: S. cerevisiae rad14 strain growth inhibition, hits give high values
Outline: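 Screen for anticancer potential: a yeast strain altered in DNA damage repair is grown with compound, and reduced growth is quantified against vehicle controls.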

[8] = NCI Yeast Anticancer Drug Screen. Data for the sgs1 mgt1 strain (AID 161);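 further: 0% = growth of cultures given vehicle only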; details: S. cerevisiae sgs1 mgt1 strain, hits give high values
Outline: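 Read-out: growth inhibition vs vehicle controls. Cells: mutant yeast strain deficient in DNA damage repair.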

[9] = NCI Yeast Anticancer Drug Screen. Data for the CLN2oe strain (AID 163);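 further: 0% = growth of vehicle-only control cultures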; details: S. cerevisiae CLN2oe strain, hits give high values
Outline: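 Read-out: yeast growth inhibition, expressed relative to vehicle-only controls. The strain bears an engineered cell-cycle alteration.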

[10] = NCI Yeast Anticancer Drug Screen. Data for the cln2 rad14 strain (AID 165);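 further: 0% = growth equal to vehicle treated cultures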; details: S. cerevisiae cln2 rad14 strain, hits give high values
Outline: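 cln2 rad14 yeast strain; compound exposure; growth inhibition read vs vehicle controls.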

[11] = NCI Yeast Anticancer Drug Screen. Data for the bub3 strain (AID 167); details: S. cerevisiae bub3 mutant strain, hits give high values
Outline: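 Screening used yeast with an engineered genetic alteration affecting cell cycle control. Compound-exposed cultures were compared with vehicle cultures, and reduced growth was taken as inhibition.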

[12] = NCI Yeast Anticancer Drug Screen. Data for the wt2 strain (AID 169);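 further: 0% = growth of vehicle-treated yeast cultures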; details: S. cerevisiae wt2 strain growth inhibition, hits give high values
Outline: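 Read-out: growth inhibition versus vehicle-treated control cultures after compound exposure of the yeast strain.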

[13] = NCI Yeast Anticancer Drug Screen. Data for the mlh1 strain (AID 171);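 further: 0% = growth of vehicle-treated control cultures of the same strain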; details: S. cerevisiae mlh1 strain growth inhibition, hits give high values
Outline: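 Read-out: growth inhibition versus vehicle controls. Strain: engineered yeast with a defined DNA repair or cell cycle defect, compound-treated.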

[14] = NCI Yeast Anticancer Drug Screen. Data for the sgs1 strain (AID 173);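 further: 0% = growth of vehicle-only control cultures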; details: S. cerevisiae sgs1 mutant, hits give high values
Outline: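 Read-out: yeast growth inhibition relative to vehicle controls, following compound exposure of a strain with a defined DNA repair/cell cycle alteration.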

[15] = NCI Yeast Anticancer Drug Screen. Data for the mlh1 rad18 strain (AID 175); details: S. cerevisiae mlh1 rad18 strain growth inhibition, hits give high values
Outline: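 Yeast w/ defined DNA-repair lesions; compound exposure; growth vs vehicle controls → % inhibition.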

[16] = NCI Yeast Anticancer Drug Screen. Data for the rad18 strain (AID 177); details: S. cerevisiae rad18 mutant growth inhibition, hits give high values
Outline: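 Readout: growth inhibition vs vehicle controls. Cells: genetically altered yeast strain, DNA repair defect.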

[17] = at 5.0 µM (retest, dose inferred, filed as 0.5)
[18] = at 50.0 µM (retest, dose inferred, filed as 5.0)

Measured: growth inhibition

CCCCCCCSCC1C(=O)C23C(O)C1CCC2C12COC3(O)C(O)C1C(C)(C)CCC2O (stereo unspecified)
active: [1]; at 11.0 µM 71% | [1]; at 33.0 µM 94% | [1]; at 100.0 µM 85% | [2]; at 11.0 µM 82% | [2]; at 33.0 µM 95% | [2]; at 100.0 µM 90% | [4]; at 11.0 µM 88% | [4]; at 33.0 µM 96% | [4]; at 100.0 µM 89% | [5]; at 33.0 µM 93% | [5]; [18] 74% | [5]; at 50.0 µM 87.5% | [5]; at 100.0 µM 81% | [6]; at 33.0 µM 94% | [6]; [18] 97% | [6]; at 50.0 µM 88.2% | [6]; at 100.0 µM 87% | [7]; at 11.0 µM 84% | [7]; at 33.0 µM 95% | [7]; at 100.0 µM 91% | [8]; [18] 95% | [8]; at 50.0 µM 87.8% | [9]; at 11.0 µM 89% | [9]; at 33.0 µM 97% | [9]; at 100.0 µM 91% | [10]; [18] 97% | [10]; at 50.0 µM 85.8% | [11]; at 11.0 µM 78% | [11]; at 33.0 µM 94% | [11]; [18] 97% | [11]; at 50.0 µM 86.2% | [11]; at 100.0 µM 90% | [12]; at 33.0 µM 95% | [12]; at 100.0 µM 93% | [13]; at 11.0 µM 93% | [13]; at 33.0 µM 95% | [13]; at 100.0 µM 91% | [14]; at 11.0 µM 89% | [14]; at 33.0 µM 95% | [14]; at 100.0 µM 84% | [15]; [18] 94% | [15]; at 50.0 µM 88.8% | [16]; at 11.0 µM 89% | [16]; at 33.0 µM 94% | [16]; at 100.0 µM 87%
inactive: [1]; at 1.2 µM 13% | [1]; at 3.7 µM 14% | [2]; at 1.2 µM 16% | [2]; at 3.7 µM 5% | [3]; at 1.2 µM 26% | [3]; at 3.7 µM 27% | [3]; at 11.0 µM 32% | [3]; at 33.0 µM 28% | [3]; at 100.0 µM 6% | [4]; at 1.2 µM 20% | [4]; at 3.7 µM 20% | [5]; at 1.2 µM 13% | [5]; at 3.7 µM 16% | [5]; [17] -12% | [5]; at 11.0 µM 66% | [6]; at 1.2 µM 23% | [6]; at 3.7 µM 15% | [6]; [17] 2% | [6]; at 11.0 µM 67% | [7]; at 1.2 µM -9% | [7]; at 3.7 µM 5% | [8]; [17] 28% | [9]; at 1.2 µM 19% | [9]; at 3.7 µM 6% | [10]; [17] 54% | [11]; at 1.2 µM 4% | [11]; at 3.7 µM 9% | [11]; [17] 65% | [12]; at 1.2 µM 14% | [12]; at 3.7 µM 0% | [12]; at 11.0 µM 67% | [13]; at 1.2 µM -1% | [13]; at 3.7 µM 23% | [14]; at 1.2 µM 26% | [14]; at 3.7 µM 19% | [15]; [17] 50% | [16]; at 1.2 µM -1% | [16]; at 3.7 µM 2%

NCCCSc1ccccc1
active: [11]; [18] 78%
inactive: [1]; at 1.2 µM -2% | [1]; at 3.7 µM -2% | [1]; at 11.0 µM -4% | [1]; at 33.0 µM -4% | [1]; at 100.0 µM -2% | [2]; at 1.2 µM -2% | [2]; at 3.7 µM -4% | [2]; at 11.0 µM -2% | [2]; at 33.0 µM -3% | [2]; at 100.0 µM -3% | [3]; at 1.2 µM -3% | [3]; at 3.7 µM -1% | [3]; at 11.0 µM -4% | [3]; at 33.0 µM -8% | [3]; at 100.0 µM -6% | [4]; at 1.2 µM -3% | [4]; at 3.7 µM -4% | [4]; at 11.0 µM -4% | [4]; at 33.0 µM 13% | [4]; at 100.0 µM -1% | [5]; at 1.2 µM -3% | [5]; at 3.7 µM -2% | [5]; [17] 2% | [5]; at 11.0 µM -2% | [5]; at 33.0 µM -3% | [5]; [18] -19% | [5]; at 50.0 µM -25.2% | [5]; at 100.0 µM -2% | [6]; at 1.2 µM -1% | [6]; at 3.7 µM 0% | [6]; [17] -8% | [6]; at 11.0 µM 1% | [6]; at 33.0 µM 0% | [6]; [18] -30% | [6]; at 50.0 µM 14.7% | [6]; at 100.0 µM 0% | [7]; at 1.2 µM -2% | [7]; at 3.7 µM -1% | [7]; at 11.0 µM -1% | [7]; at 33.0 µM -1% | [7]; at 100.0 µM -1% | [8]; [17] -11% | [8]; [18] -6% | [8]; at 50.0 µM -1.9% | [9]; at 1.2 µM -4% | [9]; at 3.7 µM -3% | [9]; at 11.0 µM 0% | [9]; at 33.0 µM -4% | [9]; at 100.0 µM -5% | [10]; [17] -3% | [10]; [18] 37% | [10]; at 50.0 µM 34.4% | [11]; at 1.2 µM -2% | [11]; at 3.7 µM -3% | [11]; [17] 8% | [11]; at 11.0 µM -1% | [11]; at 33.0 µM -1% | [11]; at 50.0 µM -0.3% | [11]; at 100.0 µM -4% | [12]; at 1.2 µM -2% | [12]; at 3.7 µM -2% | [12]; at 11.0 µM -2% | [12]; at 33.0 µM -2% | [12]; at 100.0 µM -1% | [13]; at 1.2 µM -2% | [13]; at 3.7 µM -4% | [13]; at 11.0 µM -2% | [13]; at 33.0 µM -4% | [13]; at 100.0 µM -2% | [14]; at 1.2 µM 0% | [14]; at 3.7 µM 1% | [14]; at 11.0 µM 2% | [14]; at 33.0 µM 0% | [14]; at 100.0 µM 1% | [15]; [17] -21% | [15]; [18] -15% | [15]; at 50.0 µM -4.65% | [16]; at 1.2 µM -1% | [16]; at 3.7 µM -1% | [16]; at 11.0 µM -8% | [16]; at 33.0 µM 1% | [16]; at 100.0 µM -1%

O=[N+]([O-])c1cc[n+]([O-])c(Cl)c1
active: [1]; at 33.0 µM 82% | [1]; at 100.0 µM 98% | [2]; at 33.0 µM 100% | [2]; at 100.0 µM 99% | [3]; at 33.0 µM 94% | [3]; at 100.0 µM 98% | [4]; at 33.0 µM 99% | [4]; at 100.0 µM 99% | [5]; at 33.0 µM 100% | [5]; [18] 99% | [5]; at 50.0 µM 99.5% | [5]; at 100.0 µM 100%
inactive: [1]; at 1.2 µM 1% | [1]; at 3.7 µM 12% | [1]; at 11.0 µM 10% | [2]; at 1.2 µM -17% | [2]; at 3.7 µM -26% | [2]; at 11.0 µM -19% | [3]; at 1.2 µM 8% | [3]; at 3.7 µM 14% | [3]; at 11.0 µM 44% | [4]; at 1.2 µM 12% | [4]; at 3.7 µM -4% | [4]; at 11.0 µM 24% | [5]; at 1.2 µM 1% | [5]; at 3.7 µM 9% | [5]; [17] 9% | [5]; at 11.0 µM 28% | [6]; at 1.2 µM 5% | [6]; at 3.7 µM 15%
